# Results: PubChem BioAssay AID624483 (NMMLSC, 2012)
# The campaign covered roughly 360,000 compounds. About 11,000 (3.1%) were called active. Another 2% or so got no clear call; they are omitted. Rule as the data show it: active = fluorescence intensity above about 16000; inconclusive = no clear call, values can overlap the other calls; inactive = below that. Only a selection was taken, and actives are over-represented in it overall.
# Experiment: counter-screen for toxin protease inhibitors: compound fluorescence, primary screen, artefact control for toxin protease inhibitor project, biochemical, multiplex microsphere, HTS (AID 624483)
# Settings: compound autofluorescence counterscreen, microsphere flow cytometry; active compounds read high
row,Compound,fluorescence intensity
1,CC1Cc2ccccc2N1C(=O)CSc1nc2ccccc2o1 (centres undefined),16300 (active)
2,CCc1nc2ccc(C(=O)Nc3cccc(OC)c3)cn2c1N(CCC(C)C)CCN(C)C,3940 (inactive)
3,CN(CC(O)COc1ccc(S(=O)(=O)N2CCOCC2)cc1Cl)C1CCCCC1 (centres undefined),4510 (inactive)
4,CC(=O)Nc1ccc(S(=O)(=O)NCCc2ccccc2)cc1,11200 (inactive)
5,S=c1[nH]nc(CSCc2ccc(Cl)cc2Cl)n1-c1ccccc1,22300 (active)
6,CN(C)CCN(Cc1ccccc1)S(=O)(=O)c1csc(C(N)=O)c1,5470 (inactive)
7,Cc1ccccc1C1CC(c2cccs2)=NN1S(C)(=O)=O (centres undefined),6430 (inactive)
8,CN(C)CCCn1c(SCc2ccc(Cl)cc2)nnc1-c1ccncc1,3820 (inactive)
9,CN1CCN(c2ccc3c(c2)OC[C@H](Cc2ccccc2)NS3(=O)=O)CC1,5440 (inactive)
10,CCOC(=O)c1ccc(COC(=O)CCc2nc(-c3ccccc3)c(-c3ccccc3)o2)cc1,16400 (active)
11,CCS(=O)(=O)C1=NSC2=NC(=O)/C(=C\c3ccc(OS(=O)(=O)c4ccccc4)cc3)C(=N)N21,4230 (inactive)
12,CC(=O)Oc1ccc(Cn2c(C)c(C(=O)NCc3ccc(C#N)cc3)sc2=O)cc1,5590 (inactive)
13,Cc1occc1C(=O)NNC(=S)NCC(C)C,16400 (active)
14,O=C(CSc1nnc(Cc2ccccc2)n1-c1ccccc1)N1CCOCC1,16700 (active)
15,CN(C)c1nc(N)nc(CSc2ccccn2)n1,19900 (active)
16,Clc1ccc(C[n+]2cc(-c3ccccc3)n3c2CCC3)cc1,3590 (inactive)
17,CC1(C(=O)NS(=O)(=O)c2ccccc2)CCN1C(=O)C/C=C/c1ccccc1 (centres undefined),3600 (inactive)
18,CC(C)(C)NC(=O)NC(=O)COC(=O)Cc1c(F)cccc1Cl,4470 (inactive)
19,O=C(NCc1ccc(F)cc1)C(c1ccccc1)N(C(=O)c1csnn1)C1CC1 (centres undefined),2770 (inactive)
20,Cc1cccc2sc(N(CCCN(C)C)C(=O)CCS(=O)(=O)c3ccccc3)nc12,32000 (active)

row,Compound,fluorescence intensity
1,COc1ccc(C(=O)NCC[N+](C)(C)C)cc1,5780 (inactive)
2,CCC(C)(C)C1CCC(=NNC(=O)c2ccc(Br)o2)CC1 (centres undefined),2520 (inactive)
3,CCCNC(=O)c1cc(C2CCCCN2S(=O)(=O)c2cn(C)cn2)on1 (centres undefined),3300 (inactive)
4,CCOCC(=O)NCc1ccc2c(c1)cc(C)n2C,4110 (inactive)
5,COC(=O)c1sccc1N/N=C(\C)c1ccc(F)c(Cl)c1,22300 (active)
6,CCOc1ccc(-n2c(O)c(/C=N/Nc3nc(C)cc(C)n3)c3ccccc3c2=O)cc1,4560 (inactive)
7,Cc1ccc(S(=O)(=O)NCCC(c2ccccc2)c2ccccc2)cc1C(=O)O,3790 (inactive)
8,COCc1cccc(-c2csc(C(O)c3ccc(F)cc3)n2)c1 (centres undefined),3440 (inactive)
9,CCc1nc2ccc(C(=O)Nc3cc(-c4ccccc4)ccc3OC)cn2c1N(CC)CC(=O)N(C)C,3600 (inactive)
10,CC(C)n1c(NCc2c[nH]c3ccccc23)nc2ccccc21,2940 (inactive)
11,COc1cccc(CNC(=O)c2cccnc2Sc2ccc(Cl)cc2)c1,5920 (inactive)
12,O=C(NN=Cc1ccccc1O)C(=O)NN=Cc1ccccc1O,3880 (inactive)
13,Cc1occc1C(=O)N/N=C/c1ccc(-c2cccc([N+](=O)[O-])c2)o1,6020 (inactive)
14,CC(=O)NC(c1ccccc1)c1nc(-c2cccc(C(C)C)c2)cs1 (centres undefined),3400 (inactive)
15,O=C(CCN1C(=O)[C@H]2CC=CC[C@H]2C1=O)NCc1nc(-c2ccccc2)no1,4420 (inactive)
16,Cc1ccc(S(=O)(=O)N2CCN(C(=O)Cn3c(=O)cnc4ccccc43)CC2)c(C)c1,5660 (inactive)
17,COc1cccc(N2CCN(C(=O)Nc3ccc4c(c3)NC(=O)CO4)CC2)c1,19600 (active)
18,Clc1ncn(CCOc2ccccc2)c1Cl,3990 (inactive)
19,CCOC(=O)c1ccc(-c2ccc3ncnc(N(C)Cc4sccc4C)c3c2)o1,3710 (inactive)
20,CCCOc1ccc(F)cc1-c1cc(C(=O)Nc2ccc(F)cc2)[nH]n1,3520 (inactive)

row,Compound,fluorescence intensity
1,C#Cc1cc(N2CCN(C(=O)c3ccoc3)CC2)n2nc(-c3cccc(Cl)c3)cc2n1,4220 (inactive)
2,CCc1cccc2c(=O)c(C(=O)NCCCOC)c[nH]c12,4150 (inactive)
3,CCc1nc2c(OCC(N)=O)cccn2c1N(C)C(=O)c1ccc(OC)cc1,3440 (inactive)
4,COc1cccc(-n2c(=O)c3c(C)c(C(=O)N(C)C)sc3n(CC(=O)NCCc3ccc(OC)c(OC)c3)c2=O)c1,4050 (inactive)
5,COc1ccc(Nc2ccc3ccccc3c2)cc1,3980 (inactive)
6,CC(=O)c1ccc(-c2cnc3c(NC=O)cc(-c4cccc(NS(C)(=O)=O)c4)cn23)cc1,4010 (inactive)
7,Cc1ccsc1-c1cc(C(=O)O)c2c(ccc3ccccc32)n1,3620 (inactive)
8,CCC/C(O)=C1\C(=O)CC(C)(C)CC1=Nc1ccccc1OC,2780 (inactive)
9,Cc1ccccc1OCC(=O)NCC(=O)OCC(=O)c1ccc2ccccc2c1,10600 (inactive)
10,COc1ccc(NC(=O)CSc2nnc(-c3cccs3)n2Cc2ccco2)cc1OC,10300 (inactive)
11,Cc1cc(N2CCN(S(=O)(=O)c3ccc(C)c(C)c3)CC2)c2ccccc2n1,23300 (active)
12,COc1cccc(NC(=O)N2CCC(NC(=O)C(Cc3cccc(C)c3)NC(C)=O)CC2)c1 (centres undefined),3850 (inactive)
13,COC(=O)C1C(=O)CC(C)(O)C(C(=O)OC)C1c1ccc2c(c1)OCO2 (centres undefined),8340 (inactive)
14,CC1(C(=O)NS(=O)(=O)c2ccccc2Cl)CCN1C(=O)c1cccc(F)c1 (centres undefined),2940 (inactive)
15,O=C(NCc1cccnc1)c1cccnc1Sc1ccc(Cl)cc1,16900 (active)
16,COc1cc(OC)cc(C(=O)NCC(=O)OCc2csc(-c3ccccc3)n2)c1,9780 (inactive)
17,COc1ccc(OC)c(CNC(=O)C2CCCN(c3nc4ccccc4o3)C2)c1 (centres undefined),15800 (inactive)
18,CCCS(=O)(=O)Nc1c(C(=O)O)[nH]c2ccccc12,10100 (inactive)
19,Cc1cc(Br)cn2c(Cc3ccccc3C(F)(F)F)c(C3CCCCC3)nc12,4420 (inactive)
